The full data set covers some 7,900 targets. This sample favours those with a hit. About 0.6% of all pairs of compound and target were hits.
How the values were obtained:
Assay in all cases: log2 fold change, soluble protein after heating vs DMSO (PISA); higher = thermal stabilisation; K562 cells, 10 uM, 30 min; active = over 0.2 and 3.5 SD of the protein, either way, in both replicates (recomputed)
[1] = compound: CS(=O)(=O)c1ccc(-c2cnc(N)c(C(=O)Nc3ccccc3)n2)cc1
Outline: (§1)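 Aliquots of K562 cells (2×10^6 cells/mL) treated with 10 μM compound for 30 min were heated for 3 min over 48°C-58°C. After pooling and extraction in PBS with 0.5% NP-40 at 4°C, soluble protein from a 21,000xg, 90 min spin was quantified by TMTpro 16plex LC-MS/MS with channel sums equalised. Thermal stability is expressed against control samples, from duplicates, as a log2 fold change.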

crizotinib = compound: C[C@@H](Oc1cc(-c2cnn(C3CCNCC3)c2)cnc1N)c1c(Cl)ccc(F)c1Cl [crizotinib]
Outline: as §1

[2] = compound: C[C@@H]1COCCN1C2=NC(=NC(=C2)C3(CC3)S(=O)(=O)C)C4=C5C=CNC5=CC=C4
Outline: as §1

[3] = compound: C[C@H](C1=CC=C(C=C1)C(=O)NC2=C3C=CNC3=NC=C2)N
Outline: as §1

duvelisib = compound: C[C@H](Nc1ncnc2nc[nH]c12)c1cc2cccc(Cl)c2c(=O)n1-c1ccccc1 [duvelisib]
Outline: as §1

gandotinib = compound: Cc1cc(Nc2cc(CN3CCOCC3)c3nc(C)c(Cc4ccc(Cl)cc4F)n3n2)n[nH]1 [gandotinib]
Outline: as §1

tozasertib = compound: Cc1cc(Nc2cc(N3CCN(C)CC3)nc(Sc3ccc(NC(=O)C4CC4)cc3)n2)n[nH]1 [tozasertib]
Outline: as §1

[4] = compound: Cc1cc(SCc2sc(-c3ccc(C(F)(F)F)cc3)nc2C)ccc1OCC(=O)O
Outline: as §1

doramapimod = compound: Cc1ccc(-n2nc(C(C)(C)C)cc2NC(=O)Nc2ccc(OCCN3CCOCC3)c3ccccc23)cc1 [doramapimod]
Outline: as §1

ispinesib = compound: Cc1ccc(C(=O)N(CCCN)[C@@H](c2nc3cc(Cl)ccc3c(=O)n2Cc2ccccc2)C(C)C)cc1 [ispinesib]
Outline: as §1

Measured: log2 fold change

ACSF3 (UniProt Q4G176)
inactive: [1] 0.018 | crizotinib 0.063 | [2] -0.002 | [3] 0.026 | duvelisib 0.014 | gandotinib 0.09 | tozasertib 0.023 | [4] 0.022 | doramapimod -0.027 | ispinesib 0.174

APAF1 (UniProt O14727)
inactive: [1] -0.045 | crizotinib 0.045 | [2] 0.115 | [3] -0.061 | duvelisib 0.268 | gandotinib 0.047 | [4] 0.119 | doramapimod 0.006 | ispinesib -0.181

ASB6 (UniProt Q9NWX5)
inactive: [1] 0.019 | crizotinib 0.013 | [2] -0.025 | gandotinib 0.109 | doramapimod 0.037 | ispinesib -0.143

ACSL1 (UniProt P33121)
active: ispinesib -0.246
inactive: [1] 0.012 | crizotinib -0.091 | [2] 0.017 | [3] -0.024 | duvelisib 0.056 | gandotinib 0.008 | tozasertib -0.028 | [4] 0 | doramapimod -0.003

ANK2 (UniProt Q01484)
inactive: [1] 0.066 | crizotinib 0.062 | [3] -0.005 | duvelisib 0.21 | gandotinib -0.092 | tozasertib 0.011 | [4] 0.089 | doramapimod 0.055 | ispinesib -0.188

ATG9A (UniProt Q7Z3C6)
Sequence of UniProt Q7Z3C6 (Q7Z3C6 whole entry, looked up): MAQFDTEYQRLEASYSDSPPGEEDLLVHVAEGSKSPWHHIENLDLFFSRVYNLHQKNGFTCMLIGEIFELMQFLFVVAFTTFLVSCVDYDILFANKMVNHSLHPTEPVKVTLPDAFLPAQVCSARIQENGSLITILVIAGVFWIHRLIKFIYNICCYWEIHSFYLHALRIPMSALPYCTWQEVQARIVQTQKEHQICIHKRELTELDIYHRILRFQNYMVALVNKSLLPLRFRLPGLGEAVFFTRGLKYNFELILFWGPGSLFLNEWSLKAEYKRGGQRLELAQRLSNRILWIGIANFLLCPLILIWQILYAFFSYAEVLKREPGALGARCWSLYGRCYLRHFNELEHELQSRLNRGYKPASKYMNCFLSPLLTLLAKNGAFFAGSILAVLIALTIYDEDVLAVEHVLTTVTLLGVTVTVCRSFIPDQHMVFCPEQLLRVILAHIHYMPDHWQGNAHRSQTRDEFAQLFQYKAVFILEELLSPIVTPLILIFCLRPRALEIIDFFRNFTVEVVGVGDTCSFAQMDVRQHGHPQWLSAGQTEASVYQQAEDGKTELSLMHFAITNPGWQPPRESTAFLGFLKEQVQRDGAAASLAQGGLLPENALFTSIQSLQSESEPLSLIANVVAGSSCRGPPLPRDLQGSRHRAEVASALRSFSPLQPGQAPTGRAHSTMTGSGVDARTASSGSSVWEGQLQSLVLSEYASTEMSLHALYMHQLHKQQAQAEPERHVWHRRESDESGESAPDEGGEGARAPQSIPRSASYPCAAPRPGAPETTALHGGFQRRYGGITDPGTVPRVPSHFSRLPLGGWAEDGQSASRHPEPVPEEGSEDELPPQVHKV
active: ispinesib -0.239
inactive: [1] 0.074 | crizotinib -0.11 | [2] 0.036 | [3] 0.036 | duvelisib 0.042 | gandotinib -0.062 | tozasertib 0.012 | [4] 0.069 | doramapimod -0.016

AMD1 (UniProt P17707)
inactive: [1] -0.058 | crizotinib 0.059 | [2] 0.035 | gandotinib 0.043 | tozasertib 0.105 | doramapimod -0.07 | ispinesib 0.008

BRAF (UniProt P15056)
Sequence of UniProt P15056 (P15056 whole entry, looked up): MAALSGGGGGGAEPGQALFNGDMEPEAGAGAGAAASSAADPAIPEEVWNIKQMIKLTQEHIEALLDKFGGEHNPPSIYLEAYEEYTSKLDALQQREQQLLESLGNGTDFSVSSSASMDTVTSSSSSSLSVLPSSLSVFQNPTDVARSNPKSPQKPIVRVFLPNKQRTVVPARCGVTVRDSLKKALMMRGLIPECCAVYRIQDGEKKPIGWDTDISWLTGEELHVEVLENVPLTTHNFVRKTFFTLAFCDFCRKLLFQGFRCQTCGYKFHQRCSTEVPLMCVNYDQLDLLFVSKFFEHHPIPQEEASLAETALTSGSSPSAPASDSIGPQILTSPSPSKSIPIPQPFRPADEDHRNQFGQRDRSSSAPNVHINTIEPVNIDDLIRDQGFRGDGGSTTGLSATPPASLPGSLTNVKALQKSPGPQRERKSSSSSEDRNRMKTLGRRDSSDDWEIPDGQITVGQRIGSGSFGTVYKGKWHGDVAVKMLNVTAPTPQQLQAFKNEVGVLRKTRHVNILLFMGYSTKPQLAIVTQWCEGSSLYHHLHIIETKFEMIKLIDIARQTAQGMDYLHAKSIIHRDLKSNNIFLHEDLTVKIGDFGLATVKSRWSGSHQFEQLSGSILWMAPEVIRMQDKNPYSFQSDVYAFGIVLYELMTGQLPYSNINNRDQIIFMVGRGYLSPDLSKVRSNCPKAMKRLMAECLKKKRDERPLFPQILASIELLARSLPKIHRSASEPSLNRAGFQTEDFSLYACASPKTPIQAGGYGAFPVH
inactive: [1] 0.006 | crizotinib 0.023 | [2] 0.034 | [3] -0.072 | duvelisib -0.014 | gandotinib -0.013 | tozasertib -0.004 | [4] -0.014 | ispinesib -0.024

AP2S1 (UniProt P53680)
inactive: [1] -0.022 | crizotinib -0.106 | [2] 0.453 | [3] -0.151 | duvelisib 0.04 | gandotinib -0.046 | tozasertib -0.054 | [4] 0.046 | doramapimod 0.031 | ispinesib 0.077

AP2M1 (UniProt C9JTK4)
inactive: [1] 0.105 | crizotinib 0.048 | [2] 0.158 | [3] 0.08 | duvelisib 0.147 | tozasertib 0.057 | [4] -0.03 | doramapimod 0.032

ACACB (UniProt O00763)
inactive: [1] 0.078 | crizotinib -0.152 | [2] -0.13 | [3] 0.341 | duvelisib -0.113 | gandotinib 0.041 | tozasertib -0.013 | [4] 0.289 | doramapimod 0.168 | ispinesib -0.188

ANKRD29 (UniProt Q8N6D5)
inactive: [1] 0.125 | crizotinib 0.019 | [2] 0.042 | [3] -0.043 | duvelisib 0.139 | gandotinib 0.185 | tozasertib -0.072 | [4] 0.017 | doramapimod 0.097 | ispinesib -0.055

ADAM15 (UniProt Q13444)
inactive: [1] 0 | crizotinib 0.097 | [2] 0.015 | [3] -0.047 | duvelisib 0.119 | gandotinib -0.047 | tozasertib -0.067 | [4] -0.047 | doramapimod 0.033 | ispinesib -0.119

ATP1A4 (UniProt Q13733)
Sequence of UniProt Q13733 (Q13733 whole entry, looked up): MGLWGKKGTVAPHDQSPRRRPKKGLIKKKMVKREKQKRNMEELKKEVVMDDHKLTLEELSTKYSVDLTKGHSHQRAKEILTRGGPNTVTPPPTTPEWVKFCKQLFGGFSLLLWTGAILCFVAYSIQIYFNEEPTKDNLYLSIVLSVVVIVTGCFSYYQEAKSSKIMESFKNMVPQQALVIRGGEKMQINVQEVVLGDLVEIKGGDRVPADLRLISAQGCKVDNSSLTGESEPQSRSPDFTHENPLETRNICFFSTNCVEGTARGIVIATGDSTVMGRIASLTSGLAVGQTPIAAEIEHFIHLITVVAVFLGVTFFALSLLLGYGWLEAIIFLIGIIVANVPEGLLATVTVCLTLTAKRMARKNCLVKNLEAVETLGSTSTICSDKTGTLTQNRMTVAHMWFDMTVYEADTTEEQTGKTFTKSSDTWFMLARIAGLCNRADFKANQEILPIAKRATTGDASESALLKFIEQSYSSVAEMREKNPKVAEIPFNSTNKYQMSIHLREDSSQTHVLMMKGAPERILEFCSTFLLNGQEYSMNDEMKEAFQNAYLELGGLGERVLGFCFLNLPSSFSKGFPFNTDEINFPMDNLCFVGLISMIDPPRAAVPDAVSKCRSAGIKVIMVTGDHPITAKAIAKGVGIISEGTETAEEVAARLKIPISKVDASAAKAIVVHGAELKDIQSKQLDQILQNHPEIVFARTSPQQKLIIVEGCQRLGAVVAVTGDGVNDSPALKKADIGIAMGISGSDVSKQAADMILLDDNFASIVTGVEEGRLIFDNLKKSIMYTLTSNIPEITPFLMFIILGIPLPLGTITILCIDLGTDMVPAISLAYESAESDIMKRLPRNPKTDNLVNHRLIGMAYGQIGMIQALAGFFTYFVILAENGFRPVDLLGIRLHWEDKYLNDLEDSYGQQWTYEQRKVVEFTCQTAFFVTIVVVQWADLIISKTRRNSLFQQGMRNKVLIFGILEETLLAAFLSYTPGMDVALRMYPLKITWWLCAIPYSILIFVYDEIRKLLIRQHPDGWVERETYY
inactive: [1] -0.013 | crizotinib 0.091 | [2] -0.067 | [3] -0.066 | duvelisib 0.174 | gandotinib -0.026 | tozasertib -0.053 | [4] 0.038 | doramapimod -0.086 | ispinesib 0.032

AP4S1 (UniProt Q9Y587)
Sequence of UniProt Q9Y587 (Q9Y587 whole entry, looked up): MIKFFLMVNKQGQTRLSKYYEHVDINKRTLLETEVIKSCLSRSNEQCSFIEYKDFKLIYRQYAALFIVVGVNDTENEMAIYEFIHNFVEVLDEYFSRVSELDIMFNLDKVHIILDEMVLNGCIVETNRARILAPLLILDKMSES
inactive: [1] -0.027 | crizotinib -0.028 | [2] 0.065 | [3] 0.133 | duvelisib -0.122 | [4] 0.013 | doramapimod -0.088

ATF7 isoform 6 (UniProt P17544)
inactive: [1] -0.131 | crizotinib 0.061 | [2] 0.02 | [3] -0.088 | duvelisib -0.093 | tozasertib -0.032 | [4] -0.054 | doramapimod 0.158 | ispinesib 0.223

AGAP3 isoform 4 (UniProt Q96P47)
inactive: [1] -0.041 | crizotinib -0.231 | [2] -0.133 | [3] 0.07 | tozasertib 0.183 | doramapimod 0.125 | ispinesib -0.069

ACOX3 (UniProt O15254)
Sequence of UniProt O15254 (O15254 whole entry, looked up): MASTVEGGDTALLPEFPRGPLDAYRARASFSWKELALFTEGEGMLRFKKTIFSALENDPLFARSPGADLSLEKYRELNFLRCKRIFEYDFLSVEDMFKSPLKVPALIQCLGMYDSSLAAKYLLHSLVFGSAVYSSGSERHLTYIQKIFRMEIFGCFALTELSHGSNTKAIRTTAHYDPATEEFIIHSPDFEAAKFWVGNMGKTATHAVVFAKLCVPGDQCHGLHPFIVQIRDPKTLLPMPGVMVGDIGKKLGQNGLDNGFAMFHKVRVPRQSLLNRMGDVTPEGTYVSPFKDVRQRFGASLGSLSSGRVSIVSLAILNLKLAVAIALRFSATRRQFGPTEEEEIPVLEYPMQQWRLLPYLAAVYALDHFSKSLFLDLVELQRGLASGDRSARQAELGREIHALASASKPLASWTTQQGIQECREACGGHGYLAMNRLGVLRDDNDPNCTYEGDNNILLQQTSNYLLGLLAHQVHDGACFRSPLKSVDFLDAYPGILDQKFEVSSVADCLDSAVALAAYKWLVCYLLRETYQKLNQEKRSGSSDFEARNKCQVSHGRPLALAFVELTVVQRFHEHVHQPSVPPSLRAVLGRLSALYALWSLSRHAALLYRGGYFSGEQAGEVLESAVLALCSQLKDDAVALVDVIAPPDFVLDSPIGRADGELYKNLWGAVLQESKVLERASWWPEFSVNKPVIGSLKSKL
inactive: [1] -0.006 | crizotinib -0.091 | [2] 0.016 | [3] 0.065 | tozasertib -0.018 | doramapimod 0.14

ARGLU1 (UniProt Q9NWB6)
Sequence of UniProt Q9NWB6 (Q9NWB6 whole entry, looked up): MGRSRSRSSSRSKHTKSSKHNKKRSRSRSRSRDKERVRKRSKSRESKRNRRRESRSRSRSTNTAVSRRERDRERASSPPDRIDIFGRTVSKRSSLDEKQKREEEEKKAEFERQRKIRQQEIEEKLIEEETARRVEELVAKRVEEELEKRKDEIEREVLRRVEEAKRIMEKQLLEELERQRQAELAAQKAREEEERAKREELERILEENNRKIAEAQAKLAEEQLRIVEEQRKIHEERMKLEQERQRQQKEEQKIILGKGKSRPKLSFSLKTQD
inactive: [1] -0.038 | crizotinib -0.008 | [2] -0.039 | [3] -0.344 | duvelisib -0.011 | gandotinib 0.212 | tozasertib 0.037 | [4] -0.027 | doramapimod 0.047 | ispinesib 0.242

ADD3 isoform 2 (UniProt Q9UEY8)
inactive: [1] -0.032 | crizotinib 0.028 | [2] 0.101 | [3] -0.248 | duvelisib 0.049 | gandotinib -0.211 | tozasertib 0.047 | [4] 0.089 | doramapimod -0.074 | ispinesib 0.036

APOH (UniProt P02749)
inactive: [1] -0.22 | crizotinib -0.179 | [3] -0.071 | duvelisib -0.017 | gandotinib -0.747 | tozasertib -0.125 | [4] 0.458 | doramapimod -0.108 | ispinesib -0.595

ARFIP1 isoform 2 (UniProt P53367)
inactive: [1] -0.03 | crizotinib -0.266 | [2] 0.047 | duvelisib 0.11 | gandotinib -0.112 | [4] 0.081 | doramapimod 0.087

ACSL5 isoform 3 (UniProt Q9ULC5)
inactive: [1] -0.014 | crizotinib -0.146 | [2] 0.11 | [3] 0.009 | duvelisib -0.024 | gandotinib 0.021 | tozasertib -0.076 | [4] -0.033 | doramapimod 0.059 | ispinesib -0.316

ACADVL isoform 3 (UniProt P49748)
inactive: [1] 0.042 | crizotinib 0.021 | [2] 0.078 | [3] -0.058 | duvelisib 0.081 | gandotinib -0.01 | tozasertib 0.003 | [4] -0.005 | doramapimod -0.065 | ispinesib -0.01

BRD2 isoform 2 (UniProt P25440)
inactive: [1] 0.618 | crizotinib 0.006 | [3] -0.065 | duvelisib 0.295 | gandotinib -0.089 | tozasertib 0.168 | [4] -0.083 | doramapimod 0.064

AFDN isoform 1 (UniProt P55196)
inactive: [1] 0.004 | crizotinib 0.088 | [2] 0.371 | [3] 0.111 | duvelisib 0.054 | gandotinib 0.183 | [4] 0.068 | doramapimod 0.116 | ispinesib 0.11

ADAMTS5 (UniProt Q9UNA0)
Sequence of UniProt Q9UNA0 (Q9UNA0 whole entry, looked up): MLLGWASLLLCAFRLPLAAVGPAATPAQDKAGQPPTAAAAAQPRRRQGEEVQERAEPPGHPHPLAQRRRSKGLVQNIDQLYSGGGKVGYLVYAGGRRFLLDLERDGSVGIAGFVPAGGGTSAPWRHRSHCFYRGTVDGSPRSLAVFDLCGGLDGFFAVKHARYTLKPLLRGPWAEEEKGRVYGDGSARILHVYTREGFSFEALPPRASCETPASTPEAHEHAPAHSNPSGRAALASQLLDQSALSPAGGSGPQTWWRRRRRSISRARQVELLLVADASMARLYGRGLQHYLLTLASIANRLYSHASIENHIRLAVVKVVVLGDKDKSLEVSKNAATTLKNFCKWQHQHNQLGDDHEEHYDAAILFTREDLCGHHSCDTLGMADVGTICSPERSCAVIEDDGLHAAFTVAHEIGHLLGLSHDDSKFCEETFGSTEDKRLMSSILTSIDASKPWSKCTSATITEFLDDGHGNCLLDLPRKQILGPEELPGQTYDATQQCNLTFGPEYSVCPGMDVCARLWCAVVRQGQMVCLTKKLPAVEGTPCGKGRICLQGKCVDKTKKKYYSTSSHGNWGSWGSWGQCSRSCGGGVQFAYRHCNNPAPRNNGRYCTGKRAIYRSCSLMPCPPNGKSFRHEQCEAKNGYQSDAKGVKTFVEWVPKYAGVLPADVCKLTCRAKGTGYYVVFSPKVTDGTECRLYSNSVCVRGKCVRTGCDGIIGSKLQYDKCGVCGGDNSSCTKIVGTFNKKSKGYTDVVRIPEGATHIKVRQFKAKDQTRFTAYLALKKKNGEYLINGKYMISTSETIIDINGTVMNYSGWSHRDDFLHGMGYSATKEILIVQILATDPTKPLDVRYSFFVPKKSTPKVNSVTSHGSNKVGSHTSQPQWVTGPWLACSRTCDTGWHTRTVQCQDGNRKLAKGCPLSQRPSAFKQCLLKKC
inactive: [1] 0.077 | crizotinib 0.084 | [3] -0.08 | duvelisib 0.111 | gandotinib 0.178 | tozasertib -0.093 | [4] -0.136 | doramapimod 0.052 | ispinesib -0.035

APOBEC3G (UniProt Q9HC16)
inactive: [1] -0.065 | crizotinib 0.059 | [2] -0.165 | duvelisib -0.189 | tozasertib 0.013 | [4] 0.102 | doramapimod 0.023 | ispinesib -0.01

ADPRH (UniProt P54922)
Sequence of UniProt P54922 (P54922 whole entry, looked up): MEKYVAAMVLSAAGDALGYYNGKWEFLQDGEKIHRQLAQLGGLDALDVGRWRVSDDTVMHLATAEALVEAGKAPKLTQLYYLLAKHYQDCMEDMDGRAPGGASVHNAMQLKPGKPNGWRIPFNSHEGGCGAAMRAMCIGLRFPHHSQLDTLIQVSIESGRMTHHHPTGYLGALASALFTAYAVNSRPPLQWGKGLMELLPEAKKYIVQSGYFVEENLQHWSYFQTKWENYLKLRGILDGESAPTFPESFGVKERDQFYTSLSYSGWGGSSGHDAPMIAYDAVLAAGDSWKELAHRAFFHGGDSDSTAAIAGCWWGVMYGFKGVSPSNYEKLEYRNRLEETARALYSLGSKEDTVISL
inactive: [1] 0.123 | crizotinib 0.056 | [2] 0.201 | gandotinib 0.157 | tozasertib -0.033 | doramapimod -0.071 | ispinesib -0.002

ABCA4 (UniProt P78363)
inactive: [1] 0.286 | crizotinib 0.035 | [2] 0.036 | [3] 0.019 | gandotinib 0.452 | tozasertib -0.055 | doramapimod 0.004 | ispinesib -0.119
